# PubChem BioAssay (EPA / NIEHS)
# Values joined by “and” are separate entries in the source; they are usually repeats but may differ in a detail not shown here. Identical values can stand only once. The source holds several records for some structures; these can differ, active in one and inactive in another. Active and inactive are the calls of the source. How the source made its calls: active means hit-call score of the fitted dose curve at least 0.9, where 1 is the maximum; inactive means score below 0.9.
# Read-out: CD69, CD69 (gene 969)
# Assay: BSK_LPS_CD69: BioMAP Diversity Plus: LPS Assay for CD69 Biomarker Activity (AID 2284303)
# Settings: primary human HUVEC with PBMC
# Experimental: BSK_LPS is a cell-based, multiplexed-readout assay that uses umbilical vein endothelium and peripheral blood mononuclear cells, a human vascular primary cell co-culture, with measurements taken at 24 hours after chemical dosing in a 96-well plate.BSK_LPS_CD69 is an assay component measured in the BSK_LPS assay. It measures CD69 antibody related to regulation of gene expression using ELISA technology.Data from the assay component BSK_LPS_CD69 was analyzed at the endpoint, BSK_LPS_CD69, in the positive analysis fitting direction relative to DMSO as the negative control and baseline of activity. Using a type of binding reporter, gain or loss-of-signal activity can be used to understand protein changes. To generalize the intended target to other relatable targets, this assay endpoint is annotated to the 'cytokine' intended target family, where the subfamily is 'inflammatory factor'.
# The levels of cell surface (or secreted, indicated by the prefix "s") biomarker endpoints were measured by ELISA. Overt cytotoxicity to cells in confluent adherent cultures (all systems other than the BT system) was assessed by measuring total protein levels using sulforhodamine B (SRB) staining in parallel cultures at the time of biomarker measurements, indicated as SRB endpoints. For proliferation assays for adherent cell types, individual cell types are cultured at sub-confluence and relative cell numbers quantified by SRB staining at time points optimized for each system (48 h: 3C and CASM3C systems; 72 h: BT and HDF3CGF systems; 96 h: SAg system). SRB was performed by staining cells with 0.1% SRB after fixation with 10% TCA and reading wells at 560 nm.Viability and proliferation of PBMC (T cells) was quantified by Alamar Blue reduction for the SAg and BT systems. For PBMC viability (referred to as PBMC Cytotoxicity within the assay endpoint names), cells were plated (75,000/well in a 96-well plate) and then chemical samples added for 1 h before addition of activators, SEB and TSST-1 (20 ng/mL final concentration each). Cells were incubated for 90 h. Then, Alamar Blue (20 uL/well) (Invitrogen, Cat DAL1100) was added for 6 h, and the plates were read with a fluorescence microplate reader at 546/580 nm (excitation/emission). For PBMC proliferation, cells were plated and activated as above but incubated for only 16 h prior to addition of Alamar Blue. Plates were read after 6 h.
SMILES,outcome,AC50
C=C(C)C(=O)OCCC(F)(F)C(F)(F)C(F)(F)C(F)(F)C(F)(F)C(F)(F)C(F)(F)C(F)(F)F,inactive,–
OCC(F)(OC(F)(F)C(F)(OC(F)(F)C(F)(F)C(F)(F)F)C(F)(F)F)C(F)(F)F (centres undefined),inactive,4.81 µM (active)
c1ccc(OCCOc2ccccc2)cc1,inactive,–
CCn1cc(C(=O)O)c(=O)c2ccc(C)nc21,inactive,–
CC(C)CCCC(C)(C)O,inactive,–
O=S(=O)(O)C(F)(F)C(F)(F)OC(F)(F)C(F)(F)F,inactive,–
O=C(O)C(F)(F)OC(F)(F)C(F)(F)OC(F)(F)C(F)(F)C(F)(F)C(F)(F)F,–,36 µM (active) and 32.4 µM (active)
CC(C)(CO)CO,inactive,–
CC(=O)c1ccc(C)cc1,inactive,–
C=C(F)C(=O)OC(C(F)(F)F)C(F)(F)F,inactive,–
CCCCN(CCO)CCO,inactive,–
CCCO[Si](OCCC)(OCCC)OCCC,inactive,–
O=C(O)C(F)(F)C(F)(F)C(F)(F)C(F)(F)C(F)(F)C(F)(F)C(F)(F)C(F)F,inactive,–
